Source: PubChem BioAssay (NCI)
Compounds without any hit were thinned out: in the full panel of roughly 79,000, 15% have a hit. Active and inactive are the calls of the source. Rule as the data show it: active = growth inhibition above about 70%; inactive = the rest.

Columns and labels:
[1] = NCI Yeast Anticancer Drug Screen. Data for the rad50 strain (AID 155);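 also: 0% = growth of vehicle-only cultures of the same strain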; conditions: S. cerevisiae rad50 strain growth inhibition; at 50.0 µM; active compounds read high
How it was run: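 A DNA repair-deficient yeast mutant serves as the test organism; compound-induced growth inhibition is calculated against vehicle-treated cells.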

[2] = NCI Yeast Anticancer Drug Screen. Data for the mec2-1 strain (AID 157); conditions: S. cerevisiae mec2-1 strain, at 50.0 µM, active compounds read high
How it was run: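 Yeast mec2-1 mutant treated with compound. Readout: growth inhibition vs vehicle controls.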

[3] = NCI Yeast Anticancer Drug Screen. Data for the sgs1 mgt1 strain (AID 161);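 also: 0% = growth of cultures given vehicle only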; conditions: S. cerevisiae sgs1 mgt1 strain, at 50.0 µM, active compounds read high
How it was run: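 Genetically altered yeast, compound exposure, growth inhibition relative to vehicle.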

[4] = NCI Yeast Anticancer Drug Screen. Data for the cln2 rad14 strain (AID 165);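 also: 0% = growth equal to vehicle treated cultures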; conditions: S. cerevisiae cln2 rad14 strain, at 50.0 µM, active compounds read high
How it was run: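 cln2 rad14 yeast strain; compound exposure; growth inhibition read vs vehicle controls.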

[5] = NCI Yeast Anticancer Drug Screen. Data for the bub3 strain (AID 167); conditions: S. cerevisiae bub3 mutant strain, at 50.0 µM, active compounds read high
How it was run: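 Inhibition values come from growth of compound-treated mutant yeast normalised to vehicle-treated controls.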

[6] = NCI Yeast Anticancer Drug Screen. Data for the mlh1 rad18 strain (AID 175); conditions: S. cerevisiae mlh1 rad18 strain growth inhibition; at 50.0 µM; active compounds read high
How it was run: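 Yeast w/ defined DNA-repair lesions; compound exposure; growth vs vehicle controls → % inhibition.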

Measured: growth inhibition

O=[N+]([O-])c1cccc(C2=NON(c3ncccn3)C3N=CC=CN23)c1 (stereo unspecified)
inactive: [1] 11.9% | [2] -17.7% | [3] 14.3% | [4] -4.9% | [5] -9.65% | [6] 26.1%

Cc1nc(N)sc1C(=O)/C=C\c1ccc2c(c1)OCO2
inactive: [1] 21.4% | [2] -3.2% | [3] 23.4% | [4] 10.3% | [5] 5.2% | [6] 35.4%

COc1ccc(C(=O)/C(Br)=C\C(=O)O)cc1
inactive: [1] 16.8% | [2] 24.4% | [3] 5.4% | [4] 28.6% | [5] 23.9% | [6] 7%

CC1CCc2c(ccc3ccccc23)C1 (stereo unspecified)
inactive: [1] -0.25% | [2] -16.4% | [3] -3.55% | [4] -4.55% | [5] -16.8% | [6] -2.05%

CCCCCCCCCCCCCCCCN1c2ccccc2C(C)(C)C12C=Cc1cccc([N+](=O)[O-])c1O2 (stereo unspecified)
inactive: [1] 2.85% | [2] -0.6% | [3] 13.7% | [4] 14.2% | [5] -3.1% | [6] -3.2%

O=C(Nc1ccccc1)OC1CCCC12CC2 (stereo unspecified)
inactive: [1] 8.7% | [2] 4.9% | [3] -16.1% | [4] -4.8% | [5] -2.25% | [6] 23.1%

CN(C)CCN(C(=Nc1ccccc1)N1CCCC1)c1ccccc1
inactive: [1] -18.7% | [2] -30.8% | [3] -30.4% | [4] 17.1% | [5] 0.45% | [6] 4.5%

O=C1c2ccccc2C(=O)N1CC1CO1 (stereo unspecified)
inactive: [1] 2.85% | [2] 10.3% | [3] 0.5% | [4] -7.7% | [5] 3.4% | [6] 27.3%

CC1CC([NH-])C([NH-])C(C)(C)C1.[Cl][Pt+2][Cl] (stereo unspecified)
inactive: [1] -4.35% | [2] -4.25% | [3] -9.95% | [4] -12.2% | [5] -10.8% | [6] -49.2%

O=C(C[n+]1cccc(C(=O)Nc2ccc(Cl)cc2)c1)Nc1ccccc1
inactive: [1] -10.9% | [2] -13.7% | [3] -2.45% | [4] 15.2% | [5] -4.35% | [6] 0.65%

COc1ccc(C(C)=O)cc1
inactive: [1] 34.5% | [2] 18.8% | [3] 30.6% | [4] 37.1% | [5] 29.9% | [6] 18.9%

CC[N+]1(C)CCC(O)(c2ccccc2)C(C(=O)c2ccccc2)C1 (stereo unspecified)
inactive: [1] 3.5% | [2] -6.1% | [3] -5.55% | [4] 34.1% | [5] 6.1% | [6] 11.3%

C/C=C1/CC(C)C(C)(O)C(=O)OCC2C(O)CN3CCC(OC1=O)C23 (stereo unspecified)
inactive: [1] 12.4% | [2] -2.3% | [3] -15.5% | [4] -10.3% | [5] -3.85% | [6] -43.6%

COC(=O)/C(=N\NC(C)(C)C)C(C(=O)OC)C(=O)C(=O)Nc1cc(Cl)ccc1Cl (stereo unspecified)
inactive: [1] 6.7% | [2] -0.25% | [3] -1.65% | [4] 1% | [5] -24.6% | [6] 8.55%

O=C(Nc1ccc(Br)cc1)Oc1ccc(-c2ccccc2)cc1
inactive: [1] 28.9% | [2] 9.15% | [3] 4.6% | [4] 18.1% | [5] 41.8% | [6] 18.4%

CCc1cccc(CC)c1NC1=CC(=O)C(=O)c2ccccc21
inactive: [1] 22.4% | [2] 11.4% | [3] 10% | [4] 18.8% | [5] 34.2% | [6] 18.2%

OCC(O)C1OC(n2cnc3c(=S)nc[nH]c32)C(O)C1O (stereo unspecified)
inactive: [1] 2.85% | [2] -6.75% | [3] -3.8% | [4] -42.8% | [5] -6.5% | [6] -10.6%

c1ccc(C23CCCCC2O3)cc1 (stereo unspecified)
inactive: [1] 0.75% | [2] 2.95% | [3] 6.55% | [4] 5.95% | [5] 12.4% | [6] 4.85%

COc1ccc2c(c1)CC/C2=N/O
inactive: [1] -10.7% | [2] 3.05% | [3] -4.5% | [4] -21.3% | [5] -22.8% | [6] 2.1%

CCCCOC(=O)NCNC(=O)OCCCC
inactive: [1] 23.2% | [2] -7.1% | [3] -2.1% | [4] -15% | [5] 1.6% | [6] 14.9%

CCOC(=O)c1ccc(-c2cccs2)[nH]1
inactive: [1] -35.3% | [2] -1.25% | [3] 3.95% | [4] -1.25% | [5] 27% | [6] -11.9%

CS(=O)(=O)ON1C(=O)c2ccccc2C1=O
inactive: [1] 9.9% | [2] -52% | [3] -3.9% | [4] 6.5% | [5] -2.6% | [6] -9.55%

Oc1ccccc1C=Nc1ccccc1
inactive: [1] 29% | [2] 1.95% | [3] 0% | [4] 6.8% | [5] -1.25% | [6] -2.4%

COc1cc(/C=C/c2ccnnc2)cc(OC)c1OC
inactive: [1] -9.2% | [2] 15.3% | [3] 16.8% | [4] -0.35% | [5] 15.3% | [6] -34.6%

CCOC(=O)C(CN(CC)CC)c1ccccc1 (stereo unspecified)
inactive: [1] -1.15% | [2] -6.35% | [3] -3.25% | [4] 1.8% | [5] 1.95% | [6] 10.3%

CCCCCCCCCSCCOC(=S)N(C)C
inactive: [1] 13.7% | [2] 14.7% | [4] 2.7% | [5] 21.8% | [6] 34.6%
active: [3] 79.2%

CCOC(=O)CSc1cc(C)[o+]c(C)c1
inactive: [1] 4.6% | [2] 6.25% | [3] 6.8% | [4] 15% | [5] -6.4% | [6] -3.15%

NC(CCCCC1CCCCC1)C(=O)O (stereo unspecified)
inactive: [1] -5.75% | [2] -29.4% | [3] -18.1% | [4] -37.4% | [5] -28.4% | [6] -2.95%

CC(=O)/C(=C\I)c1ccccc1
active: [1] 87.8% | [2] 91.8% | [3] 85.4% | [4] 89.9% | [5] 89.5% | [6] 85.5%

OCCN(CO)CCO
inactive: [1] -23.8% | [2] 6.35% | [3] -0.25% | [4] -2.6% | [5] 2.6% | [6] -25.2%

NC(CO)C(O)C(O)C(O)CO (stereo unspecified)
inactive: [1] 6.8% | [2] 4.5% | [3] 3.35% | [4] 6.7% | [5] 2.35% | [6] -0.45%

O=C(O)C(CCl)c1ccccc1 (stereo unspecified)
inactive: [1] 7.05% | [2] -3.1% | [3] 0.4% | [4] -17.1% | [5] 9.85% | [6] 2.25%

Cc1cc(N(CCC#N)CCC#N)ccc1N=Nc1cc(Cl)ccc1Cl
inactive: [1] 18.8% | [2] 16.8% | [3] -8.55% | [4] 13.2% | [5] 42% | [6] 16.6%

COC(=O)/C=C(\C)Nc1cccc([N+](=O)[O-])c1
inactive: [1] -15.2% | [2] -0.65% | [3] -18.9% | [4] -36.9% | [5] -0.75% | [6] -7.3%

Nc1nc(=O)n(CCCOc2cccc(Cl)c2)cc1-c1ccc(Cl)c(Cl)c1
active: [5] 87%
inactive: [1] 52.6% | [2] 49.4% | [3] 52.2% | [4] 68.8% | [6] 51.5%

CCOc1c2ccsc2c(OCC)c2ccsc12
inactive: [1] -14.9% | [2] -25.8% | [3] -10.2% | [4] 6.05% | [5] -5.15% | [6] -35.8%

CC1C(=O)C2C1CS2(=O)=O (stereo unspecified)
inactive: [1] -0.9% | [2] 0.65% | [3] 5% | [4] -59.1% | [5] 13% | [6] -5.45%

Cn1nc(-c2ccccc2)c(C(=O)/C=C/c2ccc(F)cc2)c(N2CCCCC2)c1=O
inactive: [1] 2.55% | [2] 8.55% | [3] -0.95% | [4] 28.2% | [5] 4.1% | [6] 10.2%

CC(C)(C)N=c1n(C(C)(C)C)oc(=O)n1C(C)(C)C
inactive: [1] -11.8% | [2] -34% | [3] -25.1% | [4] -2.95% | [5] -27.9% | [6] -11.9%

O=Cc1c[nH]c2ccccc12
inactive: [1] -7.7% | [2] 9.95% | [3] 22.8% | [4] -15.6% | [5] 1.85% | [6] 6.25%

CC(C)(N)C(=O)O
inactive: [1] 1.2% | [2] 24.5% | [3] 24.6% | [4] -10.9% | [5] -12.1% | [6] -6.85%
